HIF-2a inh: blocks HIF-2a reporter activity; 360,000 compounds, 0.72% hits; inhibition, % at 18.8 µM; 786-0 RCC cells HIF-2a reporter, luciferase luminescence, overnight;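 active means inhibition of the luminescence signal of 40% or more relative to plate controls, in a single-dose primary screen at 18.75 µM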
C8 TRAIL sens: sensitizes caspase-8 expressing cells to TRAIL; inhibition (viability loss, TRAIL sensitization), % at 10 µM; 360,000 compounds, 1% hits; NB7+C8 cells + TRAIL, ATPlite viability luminescence;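 active means compounds causing at least 50% loss of cell viability in the single-dose screen, relative to plate controls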
HSP90 inh: inhibitors of HSP90 luciferase refolding in rabbit reticulocyte lysate; 290,000 compounds, 0.91% hits; inhibition, % at 5.6 µM; luciferase refolding luminescence, 3 h;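 active means inhibition above the screen-wide mean plus 3 SD, computed separately per campaign, cut at about 16% in these data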;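 further: inhibitors lower the luminescence because luciferase stays unfolded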
TROY signal inh: blocks TROY-dependent signaling in reporter cells. inhibition, % at 10 µM. 360,000 compounds, 0.98% hits. Q293 LMP1-TROYcd NF-kB luciferase reporter, 4 h. AID 1347056;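 active means compounds whose plate-normalised and pattern-corrected inhibition of the luciferase reporter signal at the single screening dose is 50% or more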
aSyn 5UTR inh: 5' untranslated region of α-synuclein, MLPCN primary screen. alpha-synuclein 5'UTR reporter, inhibitor activity. inhibition, % (tested at 7.5 µM). 300,000 compounds, 0.82% hits; in the data active means inhibition above about 60%;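 further: H4 neuroglioblastoma cells stably carrying SNCA 5'UTR luciferase fusion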
TWEAK Fn14 block: inhibitors of TWEAK-Fn14 interaction signaling; inhibition, % at 10 µM; 360,000 compounds, 2% hits; TWEAK-stimulated Fn14 reporter cells, luciferase luminescence, 8 h; in the data active means inhibition above about 50%
Mdm2 MdmX conf: Mdm2/MdmX (human) interaction inhibition, confirmed; SaOS-2 split-luciferase Mdm2/MdmX complementation, luminescence; 740 compounds, 99% hits; shares compounds with HIF-2a inh; inhibition, % at 8 µM; AID 504601;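 active means mean inhibition of the luminescence signal across two replicates at or above 26 percent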
Target sequence (O15151 whole entry, looked up): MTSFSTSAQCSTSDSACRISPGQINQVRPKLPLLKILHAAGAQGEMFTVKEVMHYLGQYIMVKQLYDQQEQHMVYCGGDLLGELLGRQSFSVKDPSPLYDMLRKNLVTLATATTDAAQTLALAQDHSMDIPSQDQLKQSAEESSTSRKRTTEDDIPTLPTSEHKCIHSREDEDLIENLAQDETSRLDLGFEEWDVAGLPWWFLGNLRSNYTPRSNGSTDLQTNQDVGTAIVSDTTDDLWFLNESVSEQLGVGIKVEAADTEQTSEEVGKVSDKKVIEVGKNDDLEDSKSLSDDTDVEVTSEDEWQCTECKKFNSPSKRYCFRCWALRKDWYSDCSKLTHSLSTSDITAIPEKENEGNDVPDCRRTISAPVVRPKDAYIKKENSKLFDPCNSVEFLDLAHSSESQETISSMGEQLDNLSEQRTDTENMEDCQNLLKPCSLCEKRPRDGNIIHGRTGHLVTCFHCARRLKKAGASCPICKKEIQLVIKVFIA
Target sequence (Q00987 whole entry, looked up): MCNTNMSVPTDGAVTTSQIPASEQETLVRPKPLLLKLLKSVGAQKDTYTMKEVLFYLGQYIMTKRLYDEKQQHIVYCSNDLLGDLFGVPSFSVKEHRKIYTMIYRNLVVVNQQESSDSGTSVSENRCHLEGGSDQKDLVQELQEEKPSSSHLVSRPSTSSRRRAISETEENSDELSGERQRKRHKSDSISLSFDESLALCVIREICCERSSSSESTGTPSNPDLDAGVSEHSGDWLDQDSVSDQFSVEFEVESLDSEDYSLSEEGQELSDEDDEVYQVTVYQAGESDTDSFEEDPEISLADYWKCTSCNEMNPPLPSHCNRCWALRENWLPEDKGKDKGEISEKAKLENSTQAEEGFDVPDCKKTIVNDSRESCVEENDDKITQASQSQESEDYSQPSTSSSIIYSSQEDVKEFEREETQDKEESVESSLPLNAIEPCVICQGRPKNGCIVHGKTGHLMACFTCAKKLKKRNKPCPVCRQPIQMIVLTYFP
HIF-2a inh conf: HIF-2a inhibition, single concentration confirmation; shares compounds with HIF-2a inh; 786-0 RCC cells, HIF-2a luciferase reporter luminescence, overnight; inhibition, % at 18.8 µM; 1,800 compounds, 56% hits;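 active means mean inhibition across four replicates of at least 40 percent at the single tested concentration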
HIF-1a counter: counter-screen for HIF-2a inhibitors: HIF-1a inhibition in MiaPaCa-2 cells; shares compounds with HIF-2a inh; MiaPaCa-2 HIF-1a luciferase reporter, desferoxamine, overnight; inhibition, % at 18.8 µM; 1,800 compounds, 72% hits;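 active means mean inhibition of the reporter signal across four replicates at the single tested dose of 50% or more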
Large screens that a line does not name were inactive (follow-up assays come after a bar, where shown). The list is not random: actives were taken first. Their share in the collection is about 3.9%.

O=C1c2ccccc2-c2onc3ccc(Oc4ccccc4)c1c23	TWEAK Fn14 block 56 | Mdm2 MdmX conf 103
CCOC(=O)C1(C)CCN1C(=O)c1cc(F)cc(F)c1 (stereo not drawn)	none (no result: HSP90 inh, aSyn 5UTR inh)
CCC1SC(C)C/C(=N/NC(N)=O)C1C (stereo not drawn)	none
CCc1ccc(Nc2nnc(SCC(=O)Nc3sccc3C(N)=O)s2)cc1	none
O=C(CNC(=O)c1cccc([N+](=O)[O-])c1)NC1CCCc2ccccc21 (stereo not drawn)	none (no result: HSP90 inh, aSyn 5UTR inh)
O=C(Nc1ncnc2c1ncn2[C@@H]1O[C@H](/C=C/C(=O)N2CCN(c3ccc(F)cc3)CC2)[C@@H](O)[C@H]1O)c1ccccc1	none (no result: HSP90 inh, aSyn 5UTR inh)
COCCn1c(C)cc(C(=O)COc2ccc(C)nc2[N+](=O)[O-])c1C	HIF-2a inh 75 | HIF-2a inh conf 77 | HIF-1a counter 85
CCc1ccc(OCC(=O)NC(NC(=S)Nc2ccccc2OC)C(Cl)(Cl)Cl)cc1 (stereo not drawn)	HIF-2a inh 50 | HIF-2a inh conf inactive | HIF-1a counter inactive
CCOc1ccc(C(=O)CSCCC(=O)O)cc1	HIF-2a inh 78, aSyn 5UTR inh 68 | HIF-2a inh conf 82 | HIF-1a counter 61
Cc1cccc(C)c1NC(=O)C1(C)CN(S(C)(=O)=O)CC(=O)N1CCCN1CCOCC1 (stereo not drawn)	none (no result: HSP90 inh, TROY signal inh, aSyn 5UTR inh, TWEAK Fn14 block)
O=C(Nc1ccc(OCc2ccccc2Cl)cc1)c1cccnc1	HIF-2a inh 48, aSyn 5UTR inh 90 | HIF-2a inh conf 83 | HIF-1a counter 89
O=[N+]([O-])c1ccc2nc(Cl)nc(-c3ccccc3)c2c1	none | Mdm2 MdmX conf 101
COc1ccc(CN2[C@@H](CC(C)=O)c3ccc(/C=C/C(C)=O)cc3S2(=O)=O)cc1	HIF-2a inh 43 (no result: HSP90 inh) | HIF-2a inh conf inactive | HIF-1a counter inactive
CC(C)N1CCc2c(sc(NC(=O)c3ccc([N+](=O)[O-])o3)c2C(N)=O)C1	HIF-2a inh 90, C8 TRAIL sens 52, aSyn 5UTR inh 104 | HIF-2a inh conf 79 | HIF-1a counter 103
CC(C)=CCOc1ccc([C@@H]2COc3c(ccc4c3C=CC(C)(C)O4)C2)c(O)c1	HIF-2a inh 61 (no result: HSP90 inh) | HIF-2a inh conf inactive | HIF-1a counter 100
O=C(Nc1ccc(Cc2ccncc2)cc1)c1ccc([N+](=O)[O-])o1	HIF-2a inh 53 | HIF-2a inh conf inactive | HIF-1a counter 102
CCCCn1c(NC(=S)Nc2ccccc2)nc2ccccc21	HIF-2a inh 42 | HIF-2a inh conf inactive | HIF-1a counter 50
Cc1cc(NC(=O)c2ccccc2)sc1C	none
CCOC(=O)c1cccc(NC(=O)/C=C/c2ccc3c(c2)OCO3)c1	HIF-2a inh 47, C8 TRAIL sens 85, TROY signal inh 51, aSyn 5UTR inh 106, TWEAK Fn14 block 70 | HIF-2a inh conf 69 | HIF-1a counter inactive
O=C(Nc1ccc2nc(-c3cccnc3)[nH]c2c1)c1ccccc1F	none
O=C(c1ccco1)N1CC2(CC(c3ccc(Cl)cc3)=NO2)CN1Cc1ccc(Br)cc1 (stereo not drawn)	none (no result: HSP90 inh, aSyn 5UTR inh)
COc1ccc(/C=N/NC(=O)c2cc(C34CC5CC(CC(C5)C3)C4)[nH]n2)cc1O	HIF-2a inh 55 | HIF-2a inh conf inactive | HIF-1a counter inactive
O=C(OCn1ncc(Cl)c(Cl)c1=O)c1cccc(C(F)(F)F)c1	HIF-2a inh 93, C8 TRAIL sens 94, TWEAK Fn14 block 98 | Mdm2 MdmX conf 103 | HIF-2a inh conf 97 | HIF-1a counter 105
Cc1ccc(S(=O)(=O)N2CCN(C(=O)C(O)c3ccccc3)CC2)cc1 (stereo not drawn)	none (no result: HSP90 inh, TROY signal inh, aSyn 5UTR inh, TWEAK Fn14 block)
COc1cc(C(O)c2nc(-c3cccc(C(C)C)c3)cs2)ccc1F (stereo not drawn)	none (no result: HSP90 inh, aSyn 5UTR inh)
CC1(C(=O)NCc2ccccc2)CN(S(C)(=O)=O)CC(=O)N1CCCN1CCOCC1 (stereo not drawn)	none (no result: HSP90 inh, TROY signal inh, aSyn 5UTR inh, TWEAK Fn14 block)
COC(=O)CCCC[C@@H]1O[C@H](CCc2ccccc2)CC2=C1C(=O)OC(C)(C)O2	none (no result: HSP90 inh, aSyn 5UTR inh)
Cc1[nH]n(-c2ccccc2)c(=O)c1N=Nc1c(O)cc(S(=O)(=O)N(C)C)c2ccccc12	C8 TRAIL sens 58, aSyn 5UTR inh 71, TWEAK Fn14 block 88 (no result: HSP90 inh) | Mdm2 MdmX conf 89
COc1cc2c(cc1OC)C(c1cc(Br)ccc1F)N(C(=O)CCl)CC2 (stereo not drawn)	HIF-2a inh 90, C8 TRAIL sens 95 | Mdm2 MdmX conf 103 | HIF-2a inh conf 97 | HIF-1a counter 103
CC1CCC(C(C)C)C(OC(=O)Cn2c(-c3ccc(Cl)cc3)[n+](C)c3ccccc32)C1 (stereo not drawn)	C8 TRAIL sens 51, aSyn 5UTR inh inconclusive, TWEAK Fn14 block 59 | Mdm2 MdmX conf 100
COc1ccc(CNC(=O)c2ccc3nc(C)c(N(C)Cc4ccc(NC(C)=O)cc4)n3c2)cc1	none (no result: HSP90 inh, aSyn 5UTR inh)
Cc1cc(C)n2nc(-c3ccccc3)cc2n1	none
O=[N+]([O-])c1ccc(Sc2nc3ccccc3o2)c([N+](=O)[O-])c1	HIF-2a inh 92, TWEAK Fn14 block 58 | HIF-2a inh conf 74 | HIF-1a counter 106
CCC(=O)N1CCN(c2ccc(NC(=O)c3ccc([N+](=O)[O-])o3)cc2Cl)CC1	HIF-2a inh 94, C8 TRAIL sens 70, aSyn 5UTR inh 77 | HIF-2a inh conf 51 | HIF-1a counter 90
COc1cccc(N2[C@@H](CC(C)=O)c3ccc(/C=C/C(C)=O)cc3S2(=O)=O)c1	HIF-2a inh 45 (no result: HSP90 inh) | HIF-2a inh conf inactive | HIF-1a counter inactive
CC(C)(C)c1ccc(/C=N/Nc2cccc(C(=O)O)c2)cc1	none
COc1cccc(NC(=O)c2ccccc2)c1	none (no result: HSP90 inh, aSyn 5UTR inh)
CC(C)n1cnc2c(NCc3ccccc3)cc(N[C@H](C)CO)cc21	C8 TRAIL sens 60 (no result: HSP90 inh, aSyn 5UTR inh) | Mdm2 MdmX conf 89
CC(=O)N1CCN(c2ccc(NC(=O)c3ccc([N+](=O)[O-])o3)cc2Cl)CC1	HIF-2a inh 88 | HIF-2a inh conf 52 | HIF-1a counter 83
Nc1ccc(-c2nc3ccccc3[nH]2)cc1	none
Cc1[nH]c2ccccc2c1/C=N/NC(N)=S	none
COc1ccc(Nc2cc(C)nc3ccc(OC)cc23)cc1	HIF-2a inh 42 | HIF-2a inh conf inactive | HIF-1a counter 57
O=C(Nc1ccc2nc3n(c(=O)c2c1)CCCC3)c1cc([N+](=O)[O-])ccc1F	HIF-2a inh 48, TROY signal inh 80, TWEAK Fn14 block 89 | Mdm2 MdmX conf 103 | HIF-2a inh conf inactive | HIF-1a counter 105
